The record followed here is PubChem BioAssay.

Assay [1] can be described thus: liver-stage malaria parasite growth inhibition, primary screen, cell-based, HepG2, luciferase luminescence, HepG2 viability (AID 624349).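 Further: 100% = mean of DMSO negative control wells on the same plate.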 The settings on record: P. berghei liver stage in HepG2, luciferase luminescence, concentration not given here; parasite load remaining: stronger effect = lower value; viability: measured here: HepG2 viability without parasites.
A short description of assay [2]: differential killing of epithelial or mesenchymal cells, primary screen, imaging, PC-3E GFP, TEM4-18 mCherry, co-culture (AID 1345086;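 active means compounds killing one labelled cell type while sparing the other, by normalised counts and ratio limits, not self-fluorescent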;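 on all read-outs here: cells exposed to compound for 72 h before imaging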;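 on red/green cell ratio (normalised): normalised mesenchymal count divided by normalised epithelial count so high means epithelial killing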). As to conditions: imaging cell counts, at 1 µM; for red/green cell ratio (normalised): actives lie on both sides, counts scaled to control wells, 1 = unselective.
Assay [3] can be described thus: sensitizers of A549 cells to miR-34 induction, primary screen, imaging, A549 dox-inducible miR-34, nuclei and caspase counts (AID 1347080;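 active means compounds whose cell count with miR-34 switched on is under 0.7 times the count with it off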). As to conditions: A549 miR-34 inducible, Hoechst nuclei count, 48 h.
The nature of assay [4]: hESC survival regulators, cell-based (AID 493140; call rule not given here;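 further: cells exposed to compounds for four days before counting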). As to conditions: human embryonic stem cell survival screen; stronger effect = higher value.
[5] abbreviates: measured here: epithelial PC-3E GFP cell survival.
The mark [6] stands for this setting: measured here: mesenchymal TEM4-18 mCherry cell survival.
Setting [7] is: stronger effect = lower value, cell number ratio, induced over uninduced.
Setting [8] is: measured here: relative caspase fold change +Dox/-Dox.
Where [9] appears, read: measured here: total cells with miR-34 induction, stronger effect = lower value.
Setting [10] is: measured here: total cells without miR-34 induction.

Each structure is given as a SMILES string. Several values for one entry are separate records, joined by “and”; a condition that tells them apart may be missing. Identical values can stand only once. Activity calls are given as the source filed them. Unless noted, no stated cut-off is given here; in the data, active means parasite load remaining mostly below about 12% (no sharp cut-off); inactive means mostly above about 10%. Numbered stars: 1 amine (or outer) side, 2 acyl side, 3 side chain; on linkers, the order of the positions; unused ones are H or OH. Bridge positions count the residues as written; N and C are the ends. Square brackets hold non-standard residues; d marks the D form. Peptide text beside a SMILES is read from it. I, II: the chains in the order shown. Actinocin(9to1) = Cc1c2oc3c(C)ccc(C(=O)[*:1])c3nc-2c(C(=O)[*:2])c(N)c1=O; NMeV = CN[CH](C(=O)O)C(C)C; Sar = CNCC(=O)O

As for `CS(=O)(=O)c1ccc(C(O)[C@H](CF)NC(=O)C(Cl)Cl)cc1` (some centres undefined), the parasite load remaining in assay [1] is 50.1% (inactive). Besides, the viability in assay [1] was determined as 102%. Moreover, the red/green cell ratio (normalised) in assay [2] was 0.78 (inactive). For the same compound, the normalised cell number in assay [2] (setting [5]) was determined as 0.91; in assay [2] (setting [6]) it was 0.71. Further, the results for the fold change in assay [3] (setting [7]) and in assay [3] (setting [8]) were 0.945 (inactive) and 2.12, respectively. Also, the cell count worked out at 10700 in assay [3] (setting [9]) and 11400 in assay [3] (setting [10]).
Take `CC(=O)Nc1ccc(S(=O)(=O)Nc2onc(C)c2C)cc1`: the parasite load remaining in assay [1] was 53.8% (inactive). Also, the viability in assay [1] was determined as 98%. Moreover, the red/green cell ratio (normalised) in assay [2] was 0.94 (inactive). In addition, the results for the normalised cell number in assay [2] (setting [5]) and in assay [2] (setting [6]) were 1 and 0.93, respectively. In addition, the values for the fold change in assay [3] (setting [7]) and in assay [3] (setting [8]) were 0.897 (inactive) and 5, respectively. Further, the cell count in assay [3] (setting [9]) is 11800; in assay [3] (setting [10]), 13200.
In the case of `Cc1c2oc3c(C)ccc(C(=O)OC(C)C4NC(=O)C(C(C)C)N(C)C(=O)CN(C)C(=O)C5CCCN5C(=O)C(C(C)C)NC4=O)c3nc-2c(C(=O)OC(C)C2NC(=O)C(C(C)C)N(C)C(=O)CN(C)C(=O)C3CCCN3C(=O)C(C(C)C)NC2=O)c(N)c1=O` (centres undefined) (I: cyclo([Sar][NMeV]TVP) / II: cyclo([Sar][NMeV]TVP); linker I:3-II:3 via Actinocin(9to1); configuration not given here), in assay [1], the parasite load remaining is -0.105% (inactive). For the same compound, in assay [1], the viability came to 76.4%. In addition, the red/green cell ratio (normalised) in assay [2] was 1.97 (active). For the same compound, the normalised cell number was 0.25 in assay [2] (setting [5]) and 0.49 in assay [2] (setting [6]). Further, the fold change in assay [3] (setting [7]) was 0.996 (inactive); in assay [3] (setting [8]), 1.67. The values for the cell count in assay [3] (setting [9]) and in assay [3] (setting [10]) were 2910 and 2920, respectively.
For `CC(=O)Nc1cc2ccccc2oc1=O`, in assay [4], the survival is 3.5 (inactive). Further, the parasite load remaining in assay [1] is 90.5% (inactive). The viability in assay [1] is 77.8%. In addition, the red/green cell ratio (normalised) in assay [2] is 0.74 (inactive). Further, the results for the normalised cell number in assay [2] (setting [5]) and in assay [2] (setting [6]) were 1.29 and 0.95, respectively. Moreover, the fold change in assay [3] (setting [7]) was 0.955 (inactive); in assay [3] (setting [8]), 0.792. The cell count is 8640 in assay [3] (setting [9]) and 9040 in assay [3] (setting [10]).
Turning to `CN[C@@H]1[C@@H](O[C@H]2O[C@H](CO)[C@@H](N)[C@H](O)[C@H]2O)O[C@H]2C[C@@H](N)[C@H](O[C@H]3[C@H](O)[C@@H](O)[C@H](N)C[C@@H]3N)O[C@@H]2[C@@H]1O`, the parasite load remaining in assay [1] is 70.7% (inactive) and 61.8% (inactive). The viability in assay [1] is 108% and 98.4%. The red/green cell ratio (normalised) in assay [2] is 1.38 (inactive). The figures for the normalised cell number in assay [2] (setting [5]) and in assay [2] (setting [6]) were 0.99 and 1.36, respectively. Moreover, the fold change was 0.903 (inactive) in assay [3] (setting [7]) and 5.22 in assay [3] (setting [8]). The cell count is 12300 in assay [3] (setting [9]) and 13600 in assay [3] (setting [10]).
Take `CC(C)c1c(C(=O)c2ccccc2)c(-c2ccccc2)c(-c2ccc(F)cc2)n1CC[C@@H](O)C[C@@H](O)CC(=O)O`: in assay [1], the parasite load remaining was 174% (inactive) and 44.6% (inactive). Moreover, the viability in assay [1] was 88% and 103%. Further, the red/green cell ratio (normalised) in assay [2] was 0.86 (inactive). Besides, the normalised cell number came out at 1.3 in assay [2] (setting [5]) and 1.12 in assay [2] (setting [6]). In addition, the fold change is 0.867 (inactive) in assay [3] (setting [7]) and 3.4 in assay [3] (setting [8]). The cell count in assay [3] (setting [9]) is 9140; in assay [3] (setting [10]) it was 10500.
On to `C=C1CC[C@H](O)C/C1=C/C=C1\CCCC2(C)C1CCC2C(C)CCCC(C)C` (some centres undefined), for which, in assay [1], the parasite load remaining is 36.2% (inactive). The viability in assay [1] is 104%. The red/green cell ratio (normalised) in assay [2] is 1.03 (inactive). Further, the normalised cell number in assay [2] (setting [5]) came out at 1.11; in assay [2] (setting [6]), 1.14. For the same compound, the figures for the fold change in assay [3] (setting [7]) and in assay [3] (setting [8]) were 0.909 (inactive) and 2.89, respectively. The results for the cell count in assay [3] (setting [9]) and in assay [3] (setting [10]) were 11700 and 12900, respectively.

For orientation: viability means a read-out of living cells in per cent, often relative to untreated cells.
